Reference: PubChem BioAssay AID1508633 (National Center for Advancing Translational Sciences (NCATS), 2021)
Inconclusive results are not listed. Calls of active or inactive are those of the source. Calls come from the whole dose curve; as a rule, active = well fitted inhibition curve with a large enough effect; inconclusive = small, poorly fitted or top-dose-only effect; inactive = no such curve, though single readings can be large or run the other way.

test system: zebrafish ABCB5 (Abcb5) multidrug transporter; test: qHTS for characterization and localization of zebrafish homologs of the human ABCB1 multidrug transporter: ABCB5 transfected cells; conditions: CellTiter-Glo luminescence viability, 72 h; series mostly up to 46.1 µM
Description: The zebrafish has emerged as a potential model to study the blood-brain barrier (BBB) given its similarities with mammalian systems. However, little information has been available with regard to homologous ATP-binding cassette transporters expressed at the zebrafish BBB. Two transporters that are highly expressed at the human BBB are P-glycoprotein (P-gp, encoded by the ABCB1 gene) and ABCG2 (encoded by the ABCG2 gene). In this study, we focus on characterization of P-gp homologs in the zebrafish, which has two genes that are homologous to human ABCB1 - abcb4 and abcb5. We generated stably-transfected cell lines to determine their substrate specificities. […] Zebrafish abcb4 also colocalized with claudin 5 expression in brain endothelial cells.
A high-throughput screen was performed as previously described on empty vector transfected cells, P-gp-overexpressing MDR-19 cells and cells transfected with full-length zebrafish abcb4 (ZF Abcb4) or abcb5 (ZF Abcb5). Briefly, cells were plated into 1536-well plates at a density of 500 cells/well in 5 uL media. P-gp substrate compounds (approximately 90) selected from our previous study were then added at varying concentrations using a 1536-head pin tool (Kalypsis, San Diego, CA) and plates were incubated at 37C in 5% CO2 for 72 h. CellTiter-Glo reagent (Promega) was dispensed into the wells, incubated for 5 min and luminescence was read on a ViewLux instrument (Perkin-Elmer).
Cytotoxic compounds were defined as those that yielded a curve class of -1.1, -1.2, -2.1, -2.2, -2.3, or -2.4, a maximum response of >50% and an AC50 of < 10 uM. All compounds from screening analysis were tested in Vector (empty vector control), MDR-19 (P-gp overexpressing), zebrafish abcb4 (ZF Abcb4) and abcb5 (ZF Abcb5) expression cell lines.
1. Tobie D Lee, Olivia W Lee, Kyle R Brimacombe, Lu Chen, Rajarshi Guha, Sabrina Lusvarghi, Bethilehem G Tebase, Carleen Klumpp-Thomas, Robert W Robey, Suresh V Ambudkar, Min Shen, Michael M Gottesman, Matthew D Hall. A High-Throughput Screen of a Library of Therapeutics Identifies Cytotoxic Substrates of P-glycoprotein. Mol Pharmacol. 2019, Nov;96(5):629-640.

Compound | Potency
CCN(CCCO)CCCOc1ccc2c(Nc3cc(CC(=O)Nc4cccc(F)c4)[nH]n3)ncnc2c1 | inactive
CN(C)C/C=C/C(=O)Nc1cccc(C(=O)Nc2ccc(Nc3nccc(-c4cccnc4)n3)cc2)c1 | 14800 nM (active)
CC(=O)OC1C(=O)C2(C)C(O)CC3OCC3(OC(C)=O)C2C(OC(=O)c2ccccc2)C2(O)CC(OC(=O)C(O)C(NC(=O)c3ccccc3)c3ccccc3)C(C)=C1C2(C)C (stereo unspecified) | inactive
CC[C@@]1([C@@H]2O[C@@H]([C@H]3O[C@@](O)(CO)[C@H](C)C[C@@H]3C)C[C@@H]2C)CC[C@H]([C@]2(C)CC[C@]3(C[C@H](O)[C@@H](C)[C@@H]([C@@H](C)[C@@H](OC)[C@H](C)C(=O)O)O3)O2)O1 | 2640 nM (active)
C[C@@]12O[C@@H](C[C@]1(O)CO)n1c3ccccc3c3c4c(c5c6ccccc6n2c5c31)CNC4=O | 5260 nM (active)
COc1cc(C(=O)NC2CCN(C)CC2)ccc1Nc1ncc2c(n1)N(C1CCCC1)CC(F)(F)C(=O)N2C | 1180 nM (active)
C=CCn1c(=O)c2cnc(Nc3ccc(N4CCN(C)CC4)cc3)nc2n1-c1cccc(C(C)(C)O)n1 | 2350 nM (active)
COC[C@H](NC(=O)c1cnc(C)s1)C(=O)N[C@@H](COC)C(=O)N[C@@H](Cc1ccccc1)C(=O)[C@@]1(C)CO1 | 166 nM (active)
CCC(C)C(=O)OC1CC(O)C23C4OCC5(C(O)CC2C1(C)C(O)O4)C3C(=O)C(O)C1(C)C(O)(c2ccoc2)CC2OC251 (stereo unspecified) | inactive
CC[C@@H]1C(=O)N(C)c2cnc(Nc3ccc(C(=O)NC4CCN(C)CC4)cc3OC)nc2N1C1CCCC1 | 1320 nM (active)
CN(C)C1CCN(C(=O)c2ccc(NC(=O)Nc3ccc(-c4nc(N5CCOCC5)nc(N5CCOCC5)n4)cc3)cc2)CC1 | 7430 nM (active)
